A short description of assay [1]: NCI Yeast Anticancer Drug Screen. Data for the rad50 strain (AID 155).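 Also: 0% = growth of vehicle-only cultures of the same strain.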 The following applies: S. cerevisiae rad50 strain growth inhibition, active compounds read high. In a few lines:
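A DNA repair-deficient yeast mutant serves as the test organism; compound-induced growth inhibition is calculated against vehicle-treated cells.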

Assay [2] can be described thus: NCI Yeast Anticancer Drug Screen. Data for the mec2-1 strain (AID 157). The following applies: S. cerevisiae mec2-1 strain, active compounds read high. In a few lines: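 Cells of the genetically defined mec2-1 yeast strain are incubated with test compound. Inhibition of growth is calculated against vehicle-treated controls.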
Assay [3] can be described thus: NCI Yeast Anticancer Drug Screen. Data for the sgs1 mgt1 strain (AID 161).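 Also: 0% = growth of cultures given vehicle only.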 The following applies: S. cerevisiae sgs1 mgt1 strain, active compounds read high. In short, it runs like this: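 Test agents were incubated with a DNA-repair-mutant yeast strain. Growth was then read and compared against vehicle-treated controls.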
The nature of assay [4]: NCI Yeast Anticancer Drug Screen. Data for the cln2 rad14 strain (AID 165).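 Also: 0% = growth equal to vehicle treated cultures.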 The conditions noted are these: S. cerevisiae cln2 rad14 strain, active compounds read high. In a few lines:
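The screen exposed genetically defined yeast (cln2 rad14) to test compounds and scored growth inhibition relative to vehicle-treated controls.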

Assay [5] is described as follows: NCI Yeast Anticancer Drug Screen. Data for the bub3 strain (AID 167). The conditions noted are these: S. cerevisiae bub3 mutant strain, active compounds read high. In short, it runs like this:
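Inhibition values come from growth of compound-treated mutant yeast normalised to vehicle-treated controls.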

Assay [6] can be described thus: NCI Yeast Anticancer Drug Screen. Data for the mlh1 rad18 strain (AID 175). The conditions noted are these: S. cerevisiae mlh1 rad18 strain growth inhibition, active compounds read high. In short, it runs like this: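 Compound-treated yeast growth, normalised to vehicle controls. Strain bears defined DNA repair mutations.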
[7] abbreviates: at 5.0 µM (retest, dose inferred, filed as 0.5).
Where [8] appears, read: at 50.0 µM (retest, dose inferred, filed as 5.0).

In PubChem BioAssay (NCI) one finds growth inhibition data, which are given here for ten molecules.

Compounds without any hit were thinned out: in the full panel of roughly 79,000, 15% have a hit. Values without a mark were called inactive. Active and inactive are the calls of the source. Rule as the data show it: active = growth inhibition above about 70%; inactive = the rest.

With `Cc1c(C2Cc3ccccc3N2C(=O)/C=C\C(=O)O)c2ccccc2n1C` (stereo not given), the growth inhibition in assay [1] (setting [7]) is 33%; in assay [1] (setting [8]), 32%; in assay [1] (at 50.0 µM), 74.8% (active); in assay [2] (setting [7]) it was 25%; in assay [2] (setting [8]) it was 35%; in assay [2] (at 50.0 µM), 33.4%. Also, the growth inhibition in assay [3] (setting [7]) is 39%; in assay [3] (setting [8]), 34%; in assay [3] (at 50.0 µM), 40.4%; in assay [4] (setting [7]), 31%; in assay [4] (setting [8]) it was 35%; in assay [4] (at 50.0 µM), 53.5%. Moreover, the growth inhibition is 38% in assay [5] (setting [7]); 38% in assay [5] (setting [8]); 32.6% in assay [5] (at 50.0 µM); 42% in assay [6] (setting [7]); 35% in assay [6] (setting [8]); 22.4% in assay [6] (at 50.0 µM).
In the case of `CC/C(C)=N/OC(=O)Nc1ccccc1`, the growth inhibition in assay [1] (setting [7]) is 5%; in assay [1] (setting [8]), 0%; in assay [1] (at 50.0 µM), 39.1%; in assay [2] (setting [7]), -22%; in assay [2] (setting [8]) it was 5%; in assay [2] (at 50.0 µM) it was 17.2%. Further, the growth inhibition in assay [3] (setting [7]) was 2%; in assay [3] (setting [8]), 20%; in assay [3] (at 50.0 µM), 64.7%; in assay [4] (setting [7]) it was 5%; in assay [4] (setting [8]), 8%; in assay [4] (at 50.0 µM), 11.2%. In addition, the growth inhibition in assay [5] (setting [7]) was -74%; in assay [5] (setting [8]) it was 2%; in assay [5] (at 50.0 µM) it was 0.05%; in assay [6] (setting [7]), 1%; in assay [6] (setting [8]), 14%; in assay [6] (at 50.0 µM) it was 34%.
Turning to `CCc1c(O)sc2c(c1=O)C(=NCC(C)C)CC(C)(C)N2`, the growth inhibition is -5% in assay [1] (setting [7]); 5% in assay [1] (setting [8]); 40.3% in assay [1] (at 50.0 µM); 15% in assay [2] (setting [7]); 34% in assay [2] (setting [8]); 24.1% in assay [2] (at 50.0 µM). Moreover, the growth inhibition in assay [3] (setting [7]) is 9%; in assay [3] (setting [8]) it was -4%; in assay [3] (at 50.0 µM) it was 34.1%; in assay [4] (setting [7]), -14%; in assay [4] (setting [8]), -7%; in assay [4] (at 50.0 µM), 27.4%. Besides, the growth inhibition is 2% in assay [5] (setting [7]); 4% in assay [5] (setting [8]); 10.8% in assay [5] (at 50.0 µM); -12% in assay [6] (setting [7]); -6% in assay [6] (setting [8]); 53.9% in assay [6] (at 50.0 µM).
Consider `CC(C)CC(CC(C)C)NCC(C)OC(=O)C(c1ccccc1)c1ccccc1` (stereo not given), for which the growth inhibition in assay [1] (setting [7]) was -1%; in assay [1] (setting [8]), 94% (active); in assay [1] (at 50.0 µM) it was 29.2%; in assay [2] (setting [7]), -8%; in assay [2] (setting [8]), 78% (active); in assay [2] (at 50.0 µM), 50.3%. The growth inhibition was -3% in assay [3] (setting [7]); 97% (active) in assay [3] (setting [8]); 84.8% (active) in assay [3] (at 50.0 µM); -3% in assay [4] (setting [7]); 73% (active) in assay [4] (setting [8]); 20.9% in assay [4] (at 50.0 µM). In addition, the growth inhibition was -9% in assay [5] (setting [7]); 93% (active) in assay [5] (setting [8]); 68.2% in assay [5] (at 50.0 µM); 18% in assay [6] (setting [7]); 96% (active) in assay [6] (setting [8]); 95.2% (active) in assay [6] (at 50.0 µM).
For the molecule `CSc1ccc(/C=C2/C[N+](C)(C)C/C(=C/c3ccc(SC)cc3)C2=O)cc1`, the growth inhibition in assay [1] (setting [7]) was 41%; in assay [1] (setting [8]) it was 41%; in assay [1] (at 50.0 µM), 90.6% (active); in assay [2] (setting [7]), 22%; in assay [2] (setting [8]), 22%; in assay [2] (at 50.0 µM), 90.7% (active). The growth inhibition is 34% in assay [3] (setting [7]); 34% in assay [3] (setting [8]); 87.3% (active) in assay [3] (at 50.0 µM); 20% in assay [4] (setting [7]); 20% in assay [4] (setting [8]); 86.5% (active) in assay [4] (at 50.0 µM). Besides, the growth inhibition in assay [5] (setting [7]) was 6%; in assay [5] (setting [8]), 6%; in assay [5] (at 50.0 µM) it was 90.2% (active); in assay [6] (setting [7]) it was 32%; in assay [6] (setting [8]), 32%; in assay [6] (at 50.0 µM), 86.7% (active).
With `Cc1cc(OCCl)ccc1[N+](=O)[O-]`, the growth inhibition is -2% in assay [1] (setting [7]); 26% in assay [1] (setting [8]); 30.4% in assay [1] (at 50.0 µM); -2% in assay [2] (setting [7]); 32% in assay [2] (setting [8]); 25.6% in assay [2] (at 50.0 µM). The growth inhibition is -16% in assay [3] (setting [7]); 67% in assay [3] (setting [8]); 39.1% in assay [3] (at 50.0 µM); -1% in assay [4] (setting [7]); 55% in assay [4] (setting [8]); 15.6% in assay [4] (at 50.0 µM). The growth inhibition was 15% in assay [5] (setting [7]); 58% in assay [5] (setting [8]); 19.9% in assay [5] (at 50.0 µM); 1% in assay [6] (setting [7]); 80% (active) in assay [6] (setting [8]); 74.8% (active) in assay [6] (at 50.0 µM).
`OC(CC(CC(O)(C(F)(F)F)C(F)(F)F)=NN=C(CC(O)(C(F)(F)F)C(F)(F)F)CC(O)(C(F)(F)F)C(F)(F)F)(C(F)(F)F)C(F)(F)F`: the growth inhibition in assay [1] (setting [7]) was 41%; in assay [1] (setting [8]) it was 73% (active); in assay [1] (at 50.0 µM), 83.7% (active); in assay [2] (setting [7]) it was 31%; in assay [2] (setting [8]), 92% (active); in assay [2] (at 50.0 µM), 84.3% (active). For the same molecule, the growth inhibition is 32% in assay [3] (setting [7]); 88% (active) in assay [3] (setting [8]); 78.5% (active) in assay [3] (at 50.0 µM); 35% in assay [4] (setting [7]); 72% (active) in assay [4] (setting [8]); 72% (active) in assay [4] (at 50.0 µM). Also, the growth inhibition in assay [5] (setting [7]) is 37%; in assay [5] (setting [8]), 81% (active); in assay [5] (at 50.0 µM) it was 82.7% (active); in assay [6] (setting [7]), 46%; in assay [6] (setting [8]), 93% (active); in assay [6] (at 50.0 µM) it was 67.6%.
Regarding `Nn1c(-c2ccccc2)nn(C(=O)c2ccccc2)c1=O`, the growth inhibition is 0% in assay [1] (setting [7]); 39% in assay [1] (setting [8]); 39.5% in assay [1] (at 50.0 µM); -2% in assay [2] (setting [7]); 45% in assay [2] (setting [8]); 39.7% in assay [2] (at 50.0 µM). In addition, the growth inhibition in assay [3] (setting [7]) is 15%; in assay [3] (setting [8]), 50%; in assay [3] (at 50.0 µM) it was 60%; in assay [4] (setting [7]), -1%; in assay [4] (setting [8]), 8%; in assay [4] (at 50.0 µM), 30.4%. Moreover, the growth inhibition was -3% in assay [5] (setting [7]); 62% in assay [5] (setting [8]); 14.7% in assay [5] (at 50.0 µM); 1% in assay [6] (setting [7]); 58% in assay [6] (setting [8]); 87.7% (active) in assay [6] (at 50.0 µM).
Consider `CCOC(CCCl)OCC`, for which the growth inhibition was 0% in assay [1] (setting [7]); 2% in assay [1] (setting [8]); 7.35% in assay [1] (at 50.0 µM); 0% in assay [2] (setting [7]); 4% in assay [2] (setting [8]); 5.7% in assay [2] (at 50.0 µM). The growth inhibition was -1% in assay [3] (setting [7]); 1% in assay [3] (setting [8]); -2.9% in assay [3] (at 50.0 µM); 0% in assay [4] (setting [7]); -5% in assay [4] (setting [8]); 89.2% (active) in assay [4] (at 50.0 µM). The growth inhibition in assay [5] (setting [7]) was 1%; in assay [5] (setting [8]), -3%; in assay [5] (at 50.0 µM), 2.35%; in assay [6] (setting [7]), 0%; in assay [6] (setting [8]), 3%; in assay [6] (at 50.0 µM) it was 13.3%.
As to `CC(=O)N1c2ccccc2Sc2ccc3ccc(C(=O)CCl)cc3c21`, the growth inhibition was 81% (active) in assay [1] (setting [7]); 97% (active) in assay [1] (setting [8]); 87.2% (active) in assay [1] (at 50.0 µM); 83% (active) in assay [2] (setting [7]); 98% (active) in assay [2] (setting [8]); 90.5% (active) in assay [2] (at 50.0 µM). In addition, the growth inhibition was 92% (active) in assay [3] (setting [7]); 98% (active) in assay [3] (setting [8]); 89.9% (active) in assay [3] (at 50.0 µM); 70% (active) in assay [4] (setting [7]); 97% (active) in assay [4] (setting [8]); 88.3% (active) in assay [4] (at 50.0 µM). For the same molecule, the growth inhibition in assay [5] (setting [7]) was 93% (active); in assay [5] (setting [8]), 97% (active); in assay [5] (at 50.0 µM), 89.2% (active); in assay [6] (setting [7]), 65%; in assay [6] (setting [8]), 97% (active); in assay [6] (at 50.0 µM), 87.8% (active).
